Assay [1] is described as follows: ATG_PXRE_CIS: Attagene CIS-FACTORIAL HepG2 Assay for human Pregnane X Receptor Element (PXRE) (AID 2282957). The following applies: HepG2 Attagene CIS-FACTORIAL PXRE reporter, mRNA; actives raise or lower the signal. Put shortly: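 Cells: HepG2, transiently transfected reporter units under cis promoter control. Exposure: 24 h. Detection: reporter mRNA via RT-PCR/CE fluorescence; bidirectional fitting, DMSO-referenced.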

Assay [2] in a line: ATG_PPRE_CIS: Attagene CIS-FACTORIAL HepG2 Assay for human Peroxisome Proliferator-activated Response Element (PPRE) (AID 2282958). The following applies: HepG2 PPRE cis-element reporter, Attagene transcription factor profiling; actives raise or lower the signal. The procedure, abridged: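 HepG2 cells are transiently transfected with multiplexed cis-promoter reporter units to report endogenous PPAR activity. After 24 h dosing, reporter mRNA is read by RT-PCR and capillary electrophoresis. Fitting is bidirectional against DMSO.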

Assay [3] can be described thus: ATG_RORE_CIS: Attagene CIS-FACTORIAL HepG2 Assay for human RAR-related Orphan Receptor Element (RORE) (AID 2282959). The conditions noted are these: HepG2 Attagene cis-factorial RORE reporter, mRNA; actives raise or lower the signal. Put shortly: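 HepG2 cells carrying transiently transfected cis-regulated reporter units; RORE-driven reporter mRNA quantified 24 h post-dosing by RT-PCR, 6-FAM primer extension, HpaI digestion and capillary electrophoresis. Bidirectional fit versus DMSO.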

Assay [4] is described as follows: ATG_Sox_CIS: Attagene CIS-FACTORIAL HepG2 Assay for human SRY-box transcription factor (SOX) (AID 2282960). The following applies: HepG2 Attagene cis-factorial SOX reporter, mRNA; actives raise or lower the signal. The procedure, abridged:
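HepG2 cells transiently transfected with multiple cis-regulated reporter units, then dosed for 24 h. Reporter mRNA quantified by RT-PCR, fluorescent labelling, HpaI digestion and capillary electrophoresis; bidirectional fit versus DMSO.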

Assay [5] addresses Transcription factor Sp1 (Homo sapiens) (UniProt P08047). As to the kind of experiment: ATG_Sp1_CIS: Attagene CIS-FACTORIAL HepG2 Assay for human Specificity Protein 1 (Sp1) (AID 2282961). The conditions noted are these: HepG2 Sp1 cis-reporter transcription, actives raise or lower the signal. Put shortly: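 HepG2 cells transiently transfected with multiplexed cis-regulated reporter constructs, chemical exposure 24 h. Reporter mRNA quantified by RT-PCR with capillary electrophoresis; bidirectional fit relative to DMSO.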

Assay [6] is described as follows: ATG_SREBP_CIS: Attagene CIS-FACTORIAL HepG2 Assay for human Sterol Regulatory Element Binding (SREBP) (AID 2282962). The conditions noted are these: HepG2 Attagene cis-factorial SREBP reporter, mRNA; actives raise or lower the signal. Put shortly:
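Twenty-four hours after chemical dosing of transfected HepG2 cultures, reporter RNA was converted to cDNA, amplified, end-labelled with 6-FAM and resolved by capillary electrophoresis. Responses were fitted relative to DMSO.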

Assay [7] in a line: ATG_TA_CIS: Attagene CIS-FACTORIAL HepG2 Assay for human TA Basal Promoter (AID 2282964). The following applies: HepG2 Attagene CIS-factorial TA basal promoter reporter; actives raise or lower the signal. The procedure, abridged:
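Background-control readout: TA basal promoter reporter mRNA, fitted in both directions relative to DMSO. Measured by RT-PCR and capillary electrophoresis 24 hours after treating HepG2 human liver cells transiently carrying multiplexed cis-regulated reporter constructs.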

Assay [8] is described as follows: ATG_TCF_b_cat_CIS: Attagene CIS-FACTORIAL HepG2 Assay for human T-Cell-Factor with beta-catenin (TCF/b-cat) (AID 2282965). The conditions noted are these: HepG2 TCF/beta-catenin cis-reporter transcription, actives raise or lower the signal. The procedure, abridged: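 Endogenous transcription factor activity is captured through cis-promoter reporter constructs transiently introduced into human HepG2 liver cells. Induced reporter mRNA is measured after 24 h and fitted bidirectionally relative to DMSO.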

Assay [9] is described as follows: ATG_TAL_CIS: Attagene CIS-FACTORIAL HepG2 Assay for human TAL Basal Promoter (AID 2282966).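 Further: background control endpoint measuring basal TAL promoter reporter mRNA not a specific factor.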 The following applies: HepG2 Attagene cis-factorial TAL promoter reporter; actives raise or lower the signal. The procedure, abridged:
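RT-PCR plus capillary electrophoresis quantifies reporter mRNA induction in transiently transfected HepG2 cells after 24 h chemical treatment. DMSO serves as negative control and baseline for bidirectional fitting.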

Assay [10] has as its target Signal transducer and activator of transcription 3 (Homo sapiens) (UniProt P40763). The experiment in a line: ATG_STAT3_CIS: Attagene CIS-FACTORIAL HepG2 Assay for human Signal Transducer and Activator of Transcription 3 (STAT3) (AID 2282963). The following applies: HepG2, Attagene cis-factorial STAT3 reporter transcription; actives raise or lower the signal. The procedure, abridged: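 Endogenous STAT3-responsive cis-element activity was read in transiently transfected HepG2 cells after 24 h treatment. Reporter transcripts were quantified via RT-PCR and capillary electrophoresis, with DMSO as negative control and bidirectional curve fitting.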

Some structures have more than one record in an assay (separate samples or runs), and their calls can disagree. The source made the active and inactive calls. How the source made its calls: active means hit-call score of the fitted dose curve at least 0.9, where 1 is the maximum; inactive means score below 0.9.

Transcription factor Sp1 (Homo sapiens), sequence (P08047 whole entry, looked up): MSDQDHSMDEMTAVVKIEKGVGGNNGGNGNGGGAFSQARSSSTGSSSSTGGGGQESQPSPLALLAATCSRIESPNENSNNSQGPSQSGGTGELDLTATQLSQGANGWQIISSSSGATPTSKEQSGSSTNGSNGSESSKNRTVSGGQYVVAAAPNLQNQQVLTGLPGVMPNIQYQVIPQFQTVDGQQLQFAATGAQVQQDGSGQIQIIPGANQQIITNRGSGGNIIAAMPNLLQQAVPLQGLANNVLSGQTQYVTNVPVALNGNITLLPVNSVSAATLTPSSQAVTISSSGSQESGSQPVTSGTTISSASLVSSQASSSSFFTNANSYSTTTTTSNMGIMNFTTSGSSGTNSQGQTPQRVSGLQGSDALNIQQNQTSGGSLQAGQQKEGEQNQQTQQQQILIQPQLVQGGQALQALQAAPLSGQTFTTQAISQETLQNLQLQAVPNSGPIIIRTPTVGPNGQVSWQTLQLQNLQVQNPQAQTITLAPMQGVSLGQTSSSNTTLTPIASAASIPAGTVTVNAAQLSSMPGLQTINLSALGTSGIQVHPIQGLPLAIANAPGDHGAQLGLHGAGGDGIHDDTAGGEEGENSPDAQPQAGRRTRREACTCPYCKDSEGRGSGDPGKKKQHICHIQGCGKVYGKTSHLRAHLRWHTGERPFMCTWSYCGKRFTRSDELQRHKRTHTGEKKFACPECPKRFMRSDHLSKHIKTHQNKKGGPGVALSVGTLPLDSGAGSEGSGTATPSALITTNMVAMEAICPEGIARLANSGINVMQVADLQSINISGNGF
Signal transducer and activator of transcription 3 (Homo sapiens), sequence (P40763 whole entry, looked up): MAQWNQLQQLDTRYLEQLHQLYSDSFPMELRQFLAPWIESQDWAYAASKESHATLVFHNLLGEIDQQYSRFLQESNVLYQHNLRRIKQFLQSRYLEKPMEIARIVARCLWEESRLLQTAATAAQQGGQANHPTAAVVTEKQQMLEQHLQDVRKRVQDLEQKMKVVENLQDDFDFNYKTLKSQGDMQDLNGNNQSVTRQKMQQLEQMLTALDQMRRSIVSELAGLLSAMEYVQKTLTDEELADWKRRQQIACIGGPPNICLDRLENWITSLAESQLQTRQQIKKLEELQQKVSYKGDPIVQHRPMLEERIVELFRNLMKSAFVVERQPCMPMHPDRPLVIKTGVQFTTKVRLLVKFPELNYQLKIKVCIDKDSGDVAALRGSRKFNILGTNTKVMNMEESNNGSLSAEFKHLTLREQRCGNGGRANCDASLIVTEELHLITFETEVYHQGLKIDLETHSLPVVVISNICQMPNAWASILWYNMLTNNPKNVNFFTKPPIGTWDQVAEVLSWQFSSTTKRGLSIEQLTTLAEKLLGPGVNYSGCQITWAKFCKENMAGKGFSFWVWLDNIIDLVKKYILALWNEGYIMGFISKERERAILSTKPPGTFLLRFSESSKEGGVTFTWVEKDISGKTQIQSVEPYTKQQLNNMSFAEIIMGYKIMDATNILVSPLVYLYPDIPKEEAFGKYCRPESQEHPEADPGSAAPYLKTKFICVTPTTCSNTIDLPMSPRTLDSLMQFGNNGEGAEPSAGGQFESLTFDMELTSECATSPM

For the compound `CCCCC(CC)CN1C(=O)C2C3C=CC(C3)C2C1=O` (stereo not given), the AC50 in assay [1] was 3.79 µM (active); in assay [2], 50 µM (active); in assay [3], 34 µM (active). Besides, the outcome in [4], in assay [5], in assay [6], in assay [7], in assay [8] and in assay [9] was inactive.

`CCOC(=O)C(C)Oc1ccc(Oc2nc3ccc(Cl)cc3o2)cc1` (stereo not given): the compound was called inactive in [1], in assay [2], in [4], in assay [5], in assay [6] and in assay [10]. Further, the outcome in [7], in [8] and in assay [9] was inactive.

In the case of `CCSC(=O)N(CC(C)C)CC(C)C`, the compound was called inactive in [1], in assay [2], in assay [3], in [4], in [5] and in [6]. For the same compound, the compound was classed as inactive in assay [7], in assay [8] and in assay [9].

Turning to `COC(=O)c1ccc(CNS(C)(=O)=O)cc1S(=O)(=O)NC(=O)Nc1nc(OC)cc(OC)n1`, the compound was classed as inactive in assay [1], in assay [2], in assay [3], in assay [4], in assay [5] and in assay [6]. Further, the result in assay [7], in [8] and in [9] was inactive.

Take `CCCCC(CC)COC(=O)c1ccccc1C(=O)O` (stereo not given): the AC50 in assay [1] is 24.6 µM (active). Also, the compound was classed as inactive in [3], in assay [4], in [5], in [6], in assay [10] and in [7]. For the same compound, the compound was classed as inactive in assay [8] and in [9].

As to `CCCOC(=O)NCCCN(C)C`, the compound was classed as inactive in assay [1], in [3], in [4], in assay [5], in [6] and in assay [10]. In addition, the compound was called inactive in [7], in assay [8] and in [9].

Take `CCCN(CCC)C(=O)SCC`: the result in assay [1], in [3], in assay [4], in assay [5], in [6] and in assay [7] was inactive. Also, the compound was classed as inactive in assay [8] and in [9].

On to `CCOC(=O)c1ccc(O)cc1`, for which the call in [1], in [3], in [4], in assay [5], in assay [6] and in assay [7] was inactive. The outcome in assay [8] and in assay [9] was inactive. Also, the concentration at half-maximal activity (AC50) was 57.3 µM (active) in assay [3] and 43.7 µM (active) in assay [6].

As for `CC1(C)C(C=C(Cl)Cl)C1C(=O)OCc1cccc(Oc2ccccc2)c1` (stereo not given), the AC50 in assay [1] is 7.62 µM (active). In addition, the call in assay [3], in [4], in [5], in [6], in assay [7] and in assay [8] was inactive. Moreover, in assay [9], the compound was classed as inactive.

With `COc1c(Cl)ccc(Cl)c1C(=O)O`, the compound was called inactive in assay [1], in assay [2], in assay [3], in [4], in assay [5] and in assay [6]. Also, the outcome in [7], in assay [8] and in [9] was inactive.

For `CCC(O)=C1C(=O)CC(C(=O)O)CC1=O` (stereo not given), the compound was called inactive in [1], in assay [2], in assay [3], in assay [4], in assay [5] and in assay [6]. The outcome in assay [7], in assay [8] and in [9] was inactive.

`CCOC(=O)[C@H](C)Oc1ccc(Oc2nc3ccc(Cl)cc3o2)cc1`: the compound was classed as inactive in [1], in [4], in [5], in [6], in assay [10] and in assay [7]. The compound was called inactive in assay [8] and in assay [9]. In addition, the AC50 in [2] was 50 µM (active).

For `O=C(O)C1(C(=O)Nc2ccc(Cl)cc2Cl)CC1`, the half-maximal activity concentration (AC50) is 69.7 µM (active) in [1] and 13.7 µM (active) in assay [2]. For the same compound, the call in assay [3], in assay [4], in assay [5], in assay [6], in assay [7] and in [8] was inactive. Also, the outcome in [9] was inactive.

For `CCCCOC(=O)[C@@H](C)Oc1ccc(Oc2ccc(C(F)(F)F)cn2)cc1`, the half-maximal activity concentration (AC50) in [1] is 50 µM (active). Further, the result in [2], in assay [3], in assay [4], in assay [5], in assay [6] and in assay [7] was inactive. The compound was classed as inactive in [8] and in [9].

In the case of `COC(=O)c1ccc(I)cc1S(=O)(=O)NC(=O)Nc1nc(C)nc(OC)n1`, in [1], the AC50 was 50 µM (active). In addition, the outcome in assay [3], in assay [4], in assay [5], in [6], in assay [7] and in assay [8] was inactive. The result in assay [9] was inactive.

For `COC(=O)c1cccc(C)c1S(=O)(=O)NC(=O)Nc1nc(OCC(F)(F)F)nc(N(C)C)n1`, the AC50 in assay [1] was 34.5 µM (active). Also, the compound was classed as inactive in assay [2], in assay [3], in assay [4], in assay [5], in assay [6] and in assay [7]. Moreover, the compound was classed as inactive in assay [8] and in [9].

For the compound `O=C(O)c1ccccc1`, the compound was classed as inactive in assay [1], in assay [3], in [4], in assay [5], in assay [6] and in [7]. In addition, the outcome in [8] and in assay [9] was inactive.
